Bioassay records from PubChem BioAssay.
CHT block – human CHT choline transport inhibition. Q9GZV3. CHT-expressing cells, membrane potential dye, choline response; hits give low values. B-score at 10 µM. actives 0.86% (n = 310,000). AID 488975;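 active means B-score over 3 SD under the library average, and starting fluorescence ratio not unusually high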;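 further: choline stimulus applied at its EC90 after an EC20 pre-addition; B-score computed on integrated fluorescence ratio after choline addition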
MEKK3 PB1 HTS – modulators (inhibitors or enhancers) of MEK5 binding to human MEKK3 PB1 domain; Q99759; bead-based flow cytometry, Alexa488-MEK5 binding to MEKK3; actives lie on both sides; 0 = blocked by unlabeled MEK5, 100 = vehicle; binding response (% of control), % at 10 µM; actives 1.4% (n = 290,000); AID 1529;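 active means binding response more than 3 SD above or below the average of its plate-row segment, actives on both sides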;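 further: Alexa488 bead fluorescence after subtracting the streptavidin-only scavenger bead signal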
Target sequence (Q99759 whole entry, looked up, the tested form may be a part): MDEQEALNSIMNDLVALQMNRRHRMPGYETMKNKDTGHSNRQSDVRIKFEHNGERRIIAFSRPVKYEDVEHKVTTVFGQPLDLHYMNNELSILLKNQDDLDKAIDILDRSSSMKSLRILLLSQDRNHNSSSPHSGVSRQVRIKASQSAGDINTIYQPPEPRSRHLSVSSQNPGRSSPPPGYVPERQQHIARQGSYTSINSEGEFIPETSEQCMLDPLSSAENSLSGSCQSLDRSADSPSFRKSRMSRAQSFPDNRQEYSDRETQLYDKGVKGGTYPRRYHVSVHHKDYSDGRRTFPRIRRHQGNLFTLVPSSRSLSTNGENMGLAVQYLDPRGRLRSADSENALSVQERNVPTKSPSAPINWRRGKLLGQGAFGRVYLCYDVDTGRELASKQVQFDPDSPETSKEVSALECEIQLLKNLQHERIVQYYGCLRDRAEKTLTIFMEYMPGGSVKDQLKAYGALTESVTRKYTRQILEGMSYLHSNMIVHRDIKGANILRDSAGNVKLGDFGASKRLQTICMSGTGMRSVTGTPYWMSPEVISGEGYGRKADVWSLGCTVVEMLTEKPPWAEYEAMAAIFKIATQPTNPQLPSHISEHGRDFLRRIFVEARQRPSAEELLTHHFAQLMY
MEKK2 mut-MEK5 – signal of MEK5 binding to mutant human MEKK2 PB1 domain. bead flow cytometry, Alexa488-MEK5 binding to MEKK2 mutant. percent response, % at 10 µM. actives 0.35% (n = 290,000); in the data active means percent response above about 24%, passing the limit was not always enough
SUMO Mot1 rescue – blocks SUMOylation pathway, rescuing yeast Mot1-301 growth; growth rescue, % at 18.8 µM; actives 1% (n = 320,000); S. cerevisiae Mot1-301 growth rescue, ATP luminescence, 38.5C; percent above DMSO median, 100 means doubled;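 active means every valid replicate shows activation above 250% relative to neutral control wells; inactive means the rest, any valid replicate at or below 250%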;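 further: OY570 slx delta 5 strain wells were the positive control but not used for scaling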
CHT PAM – allosteric activators of human choline transporter CHT; Q9GZV3; CHT-expressing cells, membrane potential dye, choline EC20; hits give high values; LV-AA mutant CHT in HEK293 cells; B-score at 10 µM; actives 0.49% (n = 310,000); AID 488977;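 active means initial fluorescence not abnormally high and integrated response B-score, plate-corrected, over 3 SD above library mean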
MEKK2 WT-MEK5 – raises or lowers MEK5 binding to wildtype human MEKK2 PB1 domain; binding response (% of control), % at 10 µM; actives 1.1% (n = 290,000); Q9Y2U5; bead flow cytometry, Alexa488-MEK5 binding to MEKK2 WT; actives lie on both sides; AID 1531; in the data active means binding response below about 67% or above about 130%
CHT act confirm – confirmation of human choline transporter (CHT) activators; shares compounds with CHT PAM; CHT-expressing cells, membrane potential dye fluorescence (FDSS); % of choline EC20–EC90 response window; HEK293 expressing CHT LV-AA mutant; choline added at its EC20; activation, % at 10 µM; actives 91% (n = 2,500);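 active means primary screen active, with duplicate mean activation above negative control mean plus 3 SD, cut at about 11% in these data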
HEK293 MP dye – counter-screen for CHT activators: effect in parental HEK293 cells | shares compounds with CHT PAM | membrane potential dye fluorescence (FDSS); measured after EC20 choline addition | ratio readout change at 10 µM, hits read low | actives 62% (n = 2,500);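 active means duplicate-averaged ratio beyond 3 SD from buffer wells, up or down, though filed actives are nearly all decreases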
The depositor's hits bear a star; i = inactive; / = no result shown. Only some compounds are listed: those with a hit (about 4.1% of all), similar ones and a draw of the others.

SMILES	CHT block	MEKK3 PB1 HTS	MEKK2 mut-MEK5	SUMO Mot1 rescue	CHT PAM	MEKK2 WT-MEK5	CHT act confirm	HEK293 MP dye
CCN(CC)S(=O)(=O)c1ccc(C(=O)OCn2nnc3ccccc3c2=O)cc1	i	103	9	-9	i	104	/	/
Cc1n(Cc2ccccc2)c2cc([N+](=O)[O-])ccc2[n+]1Cc1ccccc1	i	102	4	4	8.3*	111	72*	-58*
Nc1nc(Nc2ccccc2)nc2ccccc12	i	102	9	-34	i	117	37*	-66*
CCN1C(=NCC2CC2)N[C@@H](c2cccc(C(F)(F)F)c2)C(C(=O)OC)=C1C	i	106	21	399	11*	114	25*	i
CN(C)CCn1c(NCc2ccc3c(c2)OCO3)nc2ccccc21	i	103	5	-5	i	109	/	/
COc1cccc2sc3cc(NCCCN4CCOCC4)ccc3c(=O)c12	/	/	/	-7	/	/	/	/
Cc1nc(NC(C)c2ccccc2)c2c3c(sc2n1)CCC3 (configuration not stated)	i	100	0	/	i	99	18*	i
Cn1ncc(C#N)c1/N=C/N(Cc1ccccc1)Cc1ccccc1	i	102	-2	11	16*	103	46*	i
Cn1c(=O)c2c(nc(N3CCOCC3)n2CCCNC2=NCCC2)n(C)c1=O	i	106	12	1	8.8*	112	54*	-56*
O=C(NCCCCc1ccccc1)c1cc([N+](=O)[O-])cc([N+](=O)[O-])c1	i	107	3	-10	i	104	49*	-24*
CC1CCN(C(=O)c2[nH]cnc2C(=O)NCc2ccc(CNC(=O)OC(C)(C)C)cc2)CC1	/	/	/	4	/	/	/	/
O=C(NCc1ccc(F)cc1)c1ccc(Br)o1	i	106	-1	6	i	99	/	/
CSc1nnc2c(n1)OC(C)=Nc1ccccc1-2	i	103	9	-12	i	101	41*	-41*
COc1ccc(NC(=O)CSc2nc3ccccc3c(=O)n2CCCN2CCCCC2)c(OC)c1	i	/	/	-16	12*	/	73*	-39*
CCOC(=O)c1sc2ncnc(N3CCN(C)CC3)c2c1C	i	104	0	10	i	102	30*	-41*
Clc1ccc(-c2cn(-c3ccccc3)c3[n+]2CCS3)cc1	i	105	-10	7	i	94	41*	-40*
COCCn1c(Cc2ccccc2)nnc1SCc1ccc([N+](=O)[O-])cc1	i	99	-1	14	i	98	21*	i
COc1ccccc1NS(=O)(=O)c1ccc(-c2cnc(C3CC3)o2)cc1	i	95	-2	-20	i	94	24*	i
Cc1nc2ccccc2c2c1CC(C)S2 (configuration not stated)	i	109	-1	2	i	97	42*	-53*
Fc1ccc(-c2cn(-c3ccccc3)c3[n+]2CCS3)cc1	i	100	6	-13	i	107	51*	-42*
O=C(CSc1nc2ncc(Br)cc2[nH]1)Nc1ccccc1-c1ccccc1	i	93	-9	113	i	90	/	/
CC1Cc2ccccc2N1C(=O)CN1CCC(C(N)=O)CC1 (configuration not stated)	i	62	-27	14	i	66	/	/
Cc1cc(NCc2ccco2)nc2cc(O)ccc12	i	108	13	156	8.6*	113	29*	-42*
CN(C)CCN(Cc1cc2cc3c(cc2nc1Cl)OCO3)C(=O)c1ccco1	i	98	0	180	6.8*	95	55*	-56*
Nc1c2c(nc3ccccc13)CSCC2	i	/	/	3	6.3*	/	54*	-55*
SMILES	CHT block	MEKK3 PB1 HTS	MEKK2 mut-MEK5	SUMO Mot1 rescue	CHT PAM	MEKK2 WT-MEK5	CHT act confirm	HEK293 MP dye
Cc1ccc(-c2noc(COc3ccccc3C)n2)cc1	i	99	-4	/	i	96	/	/
CCOC(=O)C1CCN(c2nc(C)nc3c2oc2ccccc23)CC1	i	102	-4	-6	8*	97	1	i
O=C(CSc1ccc2nnc(CCNC(=O)c3ccccc3)n2n1)Nc1ccc(F)cc1F	i	101	0	-1	i	100	/	/
O=C(c1cccc([N+](=O)[O-])c1)c1ccc2[nH]c(=O)[nH]c2c1	i	101	-4	-6	i	96	/	/
CCOP(=O)(OCC)C(NC(=O)Nc1ccccc1)c1ccccc1 (configuration not stated)	i	99	2	15	i	103	/	/
N=c1c2c3c(sc2nc2n1CCC2)CCCC3	i	101	0	8	i	100	48*	-40*
COc1ccccc1C(=O)N1C(CC(=O)Nc2cc(Cl)ccc2C)C(=O)NC2CCCCC21 (configuration not stated)	i	96	-20	-11	i	60	24*	i
CC(C)COP(=O)(OCC(C)C)C(Nc1ccccc1)c1ccc(F)cc1 (configuration not stated)	i	99	-2	31	i	99	15*	i
CC1=NN(c2nc3ccccc3[nH]2)C(=O)/C1=C/N(C)C	i	98	-8	-59	i	84	46*	-33*
Cc1cccc(C)c1NC(=O)CN(C1CCCCC1)S(C)(=O)=O	i	97	0	-6	i	99	/	/
O=C(Nc1ccncc1)Nc1ccccn1	i	106	4	58	i	107	50*	-45*
Cc1c(Cl)cccc1NC(=O)C1CCCN(S(C)(=O)=O)C1 (configuration not stated)	i	102	4	1	i	98	/	/
CCCCn1c(=N)n(CCOc2ccc(C)cc2)c2ccccc21	i	98	2	6	9.7*	107	25*	i
CCCCN(C1CCS(=O)(=O)C1)S(=O)(=O)c1ccc(OC)cc1 (configuration not stated)	i	/	/	-11	i	/	/	/
COc1ccc(NC(=O)COCC(=O)Nc2ccc(C)cc2)cc1	i	100	-2	-9	i	99	/	/
COc1ccc(CN(CC(=O)NCC2CCCO2)C(=O)CNS(=O)(=O)c2ccc(C)cc2)cc1 (configuration not stated)	i	104	4	18	i	107	/	/
